In the library only some 3.4% were active in any assay of this set; here they are far more common.
AI-2 QS modul: modulates the Vibrio harveyi AI-2 quorum sensing system | Vibrio harveyi JMH597 AI-2 luminescence/OD600 ratio, 9 h; hits give low values; strain lacks LuxN and CqsS sensors; 0 = neutral-control median | activity change, % at 7.5 µM | 300,000 tested, 0.4% active; in the data active = activity change below about -75%, passing the limit was not always enough;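 also: luminescence divided by OD600 gain over 9 h not by final OD600 alone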
FXN GAA850 act: activators of GAA850 frataxin (FXN) promoter; HEK293 lucGAA850 FXN promoter luciferase reporter, 24 h; percent of 10 µM SAHA response; 360,000 tested, 0.56% active; activation, % at 6 µM;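 active = activation above the average of all compounds screened plus 3 SD, cutoff fixed separately per campaign, cut at about 7.5% in these data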;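 also: 0% = DMSO wells and 100% = 10 µM SAHA wells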
SMARCA2 activ: increases SMARCA2 function in MMTV reporter cells. MG213 cells, MMTV-luciferase reporter, dexamethasone, overnight. AID 652017. activation, % at 9.1 µM. 370,000 tested, 1% active; in the data active = activation above about 7.8%;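 also: 0% = vehicle wells and 100% = reference activator wells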
HSP90 inh: inhibitors of HSP90 luciferase refolding in rabbit reticulocyte lysate; luciferase refolding luminescence, 3 h; inhibition, % at 5.6 µM; 290,000 tested, 0.91% active; AID 1789;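 active = inhibition above the screen-wide mean plus 3 SD, computed separately per campaign, cut at about 16% in these data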;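 also: 0% = DMSO wells and 100% = 60 µM geldanamycin wells; inhibitors lower the luminescence because luciferase stays unfolded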
PG9 Ab binder: binds the HIV-1 gp120 antibody PG9; 360,000 tested, 0.43% active; TR-FRET gp120-PG9 antibody binding; inhibition, % at 6.7 µM; in the data active = inhibition above about 8.5%
HSF1 inh: HSF1 inhibition | NIH3T3-HGL HSE-luciferase, MG132-induced, luminescence 8 h; hits give low values | activity change, negative = inhibition, % at 7.5 µM (by protocol) | 300,000 tested, 0.77% active | AID 2098;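 active = more than half of replicate wells show activity change below -50%, luminescence cut by over half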;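 also: luciferase reports HSF-1 transcriptional activity via heat shock element; 0% = median of DMSO wells and -100% = zero luminescence signal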
SMARCA2 conf: confirmation of SMARCA2 (BRM) function activators; shares compounds with SMARCA2 activ; MG213 cells, MMTV-luciferase with dexamethasone, luminescence, overnight; MG213 cells expressing E1A, Rb sequestered; DMSO wells 0%, reference activator 100%; activation, % at 9.1 µM; 3,500 tested, 30% active;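 active = activation above its plate's cutoff, the mean activation of tested wells plus 3 SD, cut at about 7.9% in these data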
GAL4-VP16 Luc: activates GAL4-VP16 luciferase, flagging SMARCA2 activator hits | shares compounds with SMARCA2 activ | HEK293 GAL4-VP16 pG5luc reporter, luciferase luminescence; scaled: DMSO wells 0%, SAHA wells 100% | activation, % at 9.1 µM | 3,500 tested, 41% active | AID 686939;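 active = activation above the solvent-only control well mean plus 3 SD, averaged across control plates, cut at about 5.2% in these data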
* = called active by the depositor; . = no result shown.

SMILES	AI-2 QS modul	FXN GAA850 act	SMARCA2 activ	HSP90 inh	PG9 Ab binder	HSF1 inh	SMARCA2 conf	GAL4-VP16 Luc
O=C(Nc1ccccc1N1CCCCC1)c1ccc(-c2cccc(Cl)c2)o1	19.7	1.6	1.5	-0.8	-3.5	-1.3	.	.
CN(C)c1ccc(C=C2C=Cc3ccccc32)cc1	.	2.6	9.3*	.	1.3	.	3.5	10.6*
COc1ccc(-c2cnc3c(NC=O)cc(-c4ccc(F)cc4)cn23)cc1OC	.	-1.8	15.0*	.	1.2	.	13.8*	6.3*
COc1ccc(CCNC(=O)/C=C\c2ccccc2)cc1OC	14.5	3.0	-4.3	2.0	0.3	-5.6	.	.
CC1CCCC(C)N1CCCNC(=O)c1ccc2nc(N3CCOCC3)sc2c1 (configuration not stated)	-10.7	0.1	0.1	2.5	-2.1	-2.1	.	.
O=C1C2C3CCC(O3)C2C(=O)N1c1nccs1 (configuration not stated)	.	-0.4	9.5*	.	-2.1	.	-0.2	-0.1
COc1ccc(Nc2nc(N)c3ccccc3n2)c(OC)c1	0.0	6.2	10.8*	-1.1	-3.7	20.6	9.0*	7.5*
C/C(=N\N=c1/sc2ccccc2n1C)c1ccccn1	10.2	2.3	8.1*	-4.9	-1.6	13.8	4.3	7.5*
COc1ccc(-c2cnc3c(NC=O)cc(-c4cccc(NS(C)(=O)=O)c4)cn23)cc1OC	.	-3.8	35.6*	.	-1.6	.	35.5*	7.8*
Cc1cccc(N2CCN(C(=O)c3nn(C)c4c3CS(=O)(=O)c3ccccc3-4)CC2)c1C	11.8	1.2	10.2*	4.9	-2.7	-2.5	-2.1	0.3
CC(=O)C1=CCN(C)CC1	.	.	-5.0	.	0.4	.	.	.
COc1ccccc1OCCSc1nnnn1-c1ccc(C)cc1	26.8	0.9	9.0*	.	0.9	9.4	0.3	2.8
Cc1nc(SCC(=O)NCCc2ccccc2)c2c(=O)n(C)c(=O)n(C)c2n1	12.7	-0.9	-0.3	0.1	-0.3	-2.6	.	.
CC(=O)c1ccc(-c2cnc3c(NC=O)cc(-c4ccc(N5CCN(C)CC5)cc4)cn23)cc1	.	5.7	11.8*	.	-2.6	.	16.0*	4.1
c1coc(-c2nnc(NC3=NCCC3)o2)c1	0.2	1.5	8.8*	-0.2	1.8	7.6	3.1	5.4*
Cc1ccc(Nc2nc(N)nc(-c3oc4ccccc4c3C)n2)cc1	6.8	3.2	.	-1.1	.	3.5	.	.
O=C(Nc1ccc(F)cc1)OCc1cn(Cc2ccccc2)nn1	.	.	-1.1	.	.	.	.	.
Nc1ncnc(N)c1NC(=O)c1ccccc1	.	.	-5.6	.	-1.1	.	.	.
COc1ccc(CCNC(=O)c2ccc3nc(N4CCCCC4)sc3c2)cc1OC	10.5	4.3	10.1*	3.5	-1.9	-3.5	2.9	8.5*
CC1(c2ccncc2)Nc2ccccc2-c2nc3ccccc3n21 (configuration not stated)	37.0	4.9	9.1*	1.2	1.5	20.3	2.9	4.2
CCCCNC(=O)C1CCCN1C(=O)Nc1cccc(C)c1 (configuration not stated)	.	.	-3.0	.	.	.	.	.
Cc1ccccc1C(=O)N[C@H](C(=O)N1CCC[C@H]1C(=O)NC1CCCC1)c1ccccc1	.	.	-2.4	.	-1.0	.	.	.
CCOc1ccc(CCN2C(=O)C3C4CCC(O4)C3C2=O)cc1OCC (configuration not stated)	.	-0.6	10.3*	.	-2.4	.	0.0	0.1
Cc1nn2c(-c3ccccc3)nnc2c2ccccc12	.	5.5	1.5	4.4	-1.3	.	.	.
COC(=O)C1=C(C)NC2=C(C(=O)c3ccccc32)C1c1cccc(OC)c1 (configuration not stated)	26.7	-0.5	-4.9	-3.4	-3.7	2.5	.	.
SMILES	AI-2 QS modul	FXN GAA850 act	SMARCA2 activ	HSP90 inh	PG9 Ab binder	HSF1 inh	SMARCA2 conf	GAL4-VP16 Luc
Cc1cccc(/C=N/n2c(COc3ccccc3)n[nH]c2=S)c1	84.6	3.4	-1.8	2.9	1.4	1.4	.	.
COc1ccc(-c2cc(C(=O)NN=Cc3ccccc3[N+](=O)[O-])[nH]n2)cc1	.	.	-2.4	.	.	.	.	.
CNc1cncc(-c2ccc(F)cc2F)n1	.	2.0	10.3*	.	1.6	.	0.1	1.0
COc1ccc(/C=C/S(=O)(=O)NCc2ccc(F)cc2)c(CNC(=O)OC(C)(C)C)c1	.	.	-5.5	.	.	.	.	.
O=C1c2cccc3cccc(c23)C(=O)N1CCN1CCN(CC(O)COCc2ccc(Cl)cc2)CC1 (configuration not stated)	7.7	-0.7	8.7*	-0.7	-2.1	40.1	8.5*	5.4*
C[C@H]1COc2cccc(N3CCCC3)c2S(=O)(=O)N1	.	.	-3.7	.	-0.3	.	.	.
COc1cccc(-c2nn3c(-c4ccccn4)nnc3s2)c1	15.9	0.4	8.7*	2.1	-1.1	5.9	3.1	1.4
Cc1ccccc1Cn1c([N+](=O)[O-])cnc1C	-2.4	1.3	9.9*	2.8	0.1	-1.0	-2.1	-0.2
Cc1ccccc1Cn1cc(COC(=O)N(C)Cc2ccccc2)nn1	.	.	-3.1	.	.	.	.	.
COC(=O)c1cc2c(c3c4cc(C)ccc4n(S(=O)(=O)c4ccc(C)cc4)c13)C(=O)N(Cc1ccc(C(F)(F)F)cc1)C2	.	.	-1.5	.	-1.3	.	.	.
COc1ccc(-c2nc3c(C)cc(Br)cn3c2Cc2ccccc2C(F)(F)F)cc1OC	.	.	-0.1	.	2.7	.	.	.
COC(=O)C[C@H]1CC[C@H]2[C@H](COc3ccc(NC(=O)c4ccccc4F)cc3C(=O)N2C)O1	.	.	-5.3	.	.	.	.	.
CC(C)(C)c1ccc(S(=O)(=O)N2CCC(C(=O)NCC3COCCO3)CC2)cc1 (configuration not stated)	.	.	-2.1	.	.	.	.	.
O=C(Oc1ccc2ccccc2c1Cl)N1CCCCCC1	28.1	1.0	9.3*	5.0	-2.5	4.3	5.4	23.6*
CCCCN1CN2Cc3ccccc3C2CS1(=O)=O (configuration not stated)	.	.	3.4	.	.	.	.	.
Cc1ccc(S(=O)(=O)N(C)Cc2ccc(C(=O)N/N=C3\CC(=O)CC(C)(C)C3)cc2)cc1	17.1	1.2	10.4*	-2.7	-3.2	1.4	-0.7	0.4

Screening results from PubChem.
